What was measured:
Assay in all cases: DAPPL (digital affinity profiling via proximity ligation, sequencing); 10 mM Tris-HCl pH 7.5, 50 mM NaCl, 1 mM DTT, 4% glycerol, room temperature, 30 min; GST-TFs on glutathione beads, 16-mer random dsDNA library, 0.1% formaldehyde crosslink after washing; high values mean tight binding
[1] = target: T1, FLI1 (Homo sapiens, UniProt Q01543 1-452); conditions: protein: recombinant; tags: N-terminal GST; dsDNA, one strand shown
T1 sequence: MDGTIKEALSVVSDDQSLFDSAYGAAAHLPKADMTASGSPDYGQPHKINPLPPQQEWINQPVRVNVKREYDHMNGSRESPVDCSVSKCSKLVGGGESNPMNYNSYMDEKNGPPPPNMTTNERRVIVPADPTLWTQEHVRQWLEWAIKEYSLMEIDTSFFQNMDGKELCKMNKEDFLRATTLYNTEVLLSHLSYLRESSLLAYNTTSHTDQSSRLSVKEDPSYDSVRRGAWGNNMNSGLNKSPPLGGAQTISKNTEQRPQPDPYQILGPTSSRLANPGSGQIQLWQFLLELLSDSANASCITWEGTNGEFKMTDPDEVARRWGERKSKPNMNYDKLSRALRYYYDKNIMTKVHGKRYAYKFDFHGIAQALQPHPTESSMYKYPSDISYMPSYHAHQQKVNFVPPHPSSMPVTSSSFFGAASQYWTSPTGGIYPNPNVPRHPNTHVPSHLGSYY
Procedure, shortened: (§1)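 Yeast served to express human transcription factors as GST fusions, which were then captured on glutathione beads and labelled with DNA barcodes. Pooled with a tag-only sample, they were incubated with 200 nmole of a 16-mer random double-stranded DNA library for 30 min at room temperature in Tris/NaCl/DTT/glycerol buffer, washed, crosslinked with 0.1% formaldehyde, ligated by proximity, amplified by PCR and sequenced. Dividing each hexamer's read frequency for a factor by its frequency for the tag-only sample gives the binding signal.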

[2] = target: T2, ELK1 (Homo sapiens, UniProt P19419 1-428); conditions: protein: recombinant; tags: N-terminal GST; dsDNA, one strand shown
T2 sequence: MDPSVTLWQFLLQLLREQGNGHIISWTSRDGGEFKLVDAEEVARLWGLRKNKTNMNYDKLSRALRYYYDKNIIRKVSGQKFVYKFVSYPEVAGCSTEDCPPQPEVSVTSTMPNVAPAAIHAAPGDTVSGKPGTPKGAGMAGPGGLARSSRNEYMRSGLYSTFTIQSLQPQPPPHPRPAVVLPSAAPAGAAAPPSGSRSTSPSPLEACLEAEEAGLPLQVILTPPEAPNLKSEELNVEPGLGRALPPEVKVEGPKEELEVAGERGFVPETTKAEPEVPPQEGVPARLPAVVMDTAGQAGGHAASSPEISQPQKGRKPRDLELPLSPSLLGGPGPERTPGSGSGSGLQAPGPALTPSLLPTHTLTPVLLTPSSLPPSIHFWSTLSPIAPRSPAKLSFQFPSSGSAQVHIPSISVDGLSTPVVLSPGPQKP
Procedure, shortened: as §1

[3] = target: T3, GABPA (Homo sapiens, UniProt Q06546 1-454); conditions: protein: recombinant; tags: N-terminal GST; dsDNA, one strand shown
T3 sequence: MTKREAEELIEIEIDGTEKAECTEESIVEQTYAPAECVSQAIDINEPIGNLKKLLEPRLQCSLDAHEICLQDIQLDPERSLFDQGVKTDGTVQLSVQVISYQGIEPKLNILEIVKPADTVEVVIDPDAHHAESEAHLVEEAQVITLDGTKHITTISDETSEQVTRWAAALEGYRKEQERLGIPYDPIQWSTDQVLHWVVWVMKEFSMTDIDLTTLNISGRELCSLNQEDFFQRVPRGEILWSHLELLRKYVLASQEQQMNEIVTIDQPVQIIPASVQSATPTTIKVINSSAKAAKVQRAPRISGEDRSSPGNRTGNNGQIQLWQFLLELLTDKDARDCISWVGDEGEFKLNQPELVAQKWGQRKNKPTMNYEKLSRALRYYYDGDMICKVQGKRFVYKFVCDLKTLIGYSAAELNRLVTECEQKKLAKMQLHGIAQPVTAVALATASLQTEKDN
Procedure, shortened: as §1

[4] = target: T4, ERG (Homo sapiens, UniProt P11308 1-479); conditions: protein: recombinant; tags: N-terminal GST; dsDNA, one strand shown
T4 sequence: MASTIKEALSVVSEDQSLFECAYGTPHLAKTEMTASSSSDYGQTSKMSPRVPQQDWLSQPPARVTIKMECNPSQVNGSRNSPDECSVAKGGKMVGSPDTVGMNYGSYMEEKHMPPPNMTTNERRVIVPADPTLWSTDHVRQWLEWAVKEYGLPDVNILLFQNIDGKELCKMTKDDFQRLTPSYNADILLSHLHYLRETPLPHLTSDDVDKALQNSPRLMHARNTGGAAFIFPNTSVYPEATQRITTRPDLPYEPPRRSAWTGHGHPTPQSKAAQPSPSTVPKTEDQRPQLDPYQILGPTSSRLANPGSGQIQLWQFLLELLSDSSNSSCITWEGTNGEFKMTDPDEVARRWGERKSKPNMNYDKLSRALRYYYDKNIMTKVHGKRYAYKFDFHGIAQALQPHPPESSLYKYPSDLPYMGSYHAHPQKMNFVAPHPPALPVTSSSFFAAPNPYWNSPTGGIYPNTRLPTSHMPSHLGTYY
Procedure, shortened: as §1

[5] = target: ELF1 (Homo sapiens, UniProt P32519 1-619); conditions: protein: recombinant; tags: N-terminal GST; dsDNA, one strand shown
Procedure, shortened: as §1

[6] = target: T5, EHF (Homo sapiens, UniProt Q9NZC4 1-300); conditions: protein: recombinant; tags: N-terminal GST; dsDNA, one strand shown
T5 sequence: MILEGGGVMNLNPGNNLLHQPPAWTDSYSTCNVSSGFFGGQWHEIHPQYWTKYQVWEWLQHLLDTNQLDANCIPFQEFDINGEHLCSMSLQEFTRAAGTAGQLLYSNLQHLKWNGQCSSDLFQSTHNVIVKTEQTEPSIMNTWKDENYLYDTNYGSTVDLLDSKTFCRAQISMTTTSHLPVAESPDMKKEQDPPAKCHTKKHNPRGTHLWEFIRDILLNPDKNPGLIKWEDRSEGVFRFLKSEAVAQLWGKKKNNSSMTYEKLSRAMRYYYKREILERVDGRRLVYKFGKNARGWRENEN
Procedure, shortened: as §1

[7] = target: SPI1 (Homo sapiens, UniProt P17947 1-270); conditions: protein: recombinant; tags: N-terminal GST; dsDNA, one strand shown
Procedure, shortened: as §1

[8] = target: SPIB (Homo sapiens, UniProt Q01892 1-262); conditions: protein: recombinant; tags: N-terminal GST; dsDNA, one strand shown
Procedure, shortened: as §1

[9] = target: T6, ELK3 (Homo sapiens, UniProt P41970 1-407); conditions: protein: recombinant; tags: N-terminal GST; dsDNA, one strand shown
T6 sequence: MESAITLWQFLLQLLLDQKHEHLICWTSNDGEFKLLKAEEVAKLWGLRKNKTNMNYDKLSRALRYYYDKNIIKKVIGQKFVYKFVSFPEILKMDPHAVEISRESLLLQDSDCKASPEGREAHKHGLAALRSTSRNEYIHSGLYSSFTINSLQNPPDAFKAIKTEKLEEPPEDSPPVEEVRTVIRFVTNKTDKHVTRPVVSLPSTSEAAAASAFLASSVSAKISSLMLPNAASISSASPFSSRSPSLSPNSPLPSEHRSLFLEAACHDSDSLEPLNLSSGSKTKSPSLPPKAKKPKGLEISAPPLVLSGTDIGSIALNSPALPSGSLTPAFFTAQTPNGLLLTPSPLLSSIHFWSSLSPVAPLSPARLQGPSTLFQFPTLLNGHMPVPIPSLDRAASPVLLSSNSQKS
Procedure, shortened: as §1

[10] = target: T7, FEV (Homo sapiens, UniProt Q99581 1-238); conditions: protein: recombinant; tags: N-terminal GST; dsDNA, one strand shown
T7 sequence: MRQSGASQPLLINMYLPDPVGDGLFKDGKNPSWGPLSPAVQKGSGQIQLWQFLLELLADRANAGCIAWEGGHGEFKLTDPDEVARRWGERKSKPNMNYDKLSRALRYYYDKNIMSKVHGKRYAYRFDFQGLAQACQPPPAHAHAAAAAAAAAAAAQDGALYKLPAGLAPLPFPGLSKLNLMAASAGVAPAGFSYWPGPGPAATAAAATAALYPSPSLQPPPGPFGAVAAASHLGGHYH
Procedure, shortened: as §1

[11] = target: ETV5 (Homo sapiens, UniProt P41161 1-510); conditions: protein: recombinant; tags: N-terminal GST; dsDNA, one strand shown
Procedure, shortened: as §1

[12] = target: HSF1 (Homo sapiens, UniProt Q00613 1-529); conditions: protein: recombinant; tags: N-terminal GST; chain copies: 3; dsDNA, one strand shown
Procedure, shortened: as §1

[13] = target: T8, SPIC (Homo sapiens, UniProt Q8N5J4 1-248); conditions: protein: recombinant; tags: N-terminal GST; dsDNA, one strand shown
T8 sequence: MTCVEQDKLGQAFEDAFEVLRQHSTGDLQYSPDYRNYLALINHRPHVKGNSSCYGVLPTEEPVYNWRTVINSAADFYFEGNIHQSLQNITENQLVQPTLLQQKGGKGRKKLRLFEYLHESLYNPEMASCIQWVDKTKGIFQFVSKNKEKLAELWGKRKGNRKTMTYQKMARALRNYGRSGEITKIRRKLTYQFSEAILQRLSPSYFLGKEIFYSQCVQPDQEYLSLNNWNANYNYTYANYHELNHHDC
Procedure, shortened: as §1

[14] = target: ELF4 (Homo sapiens, UniProt Q99607 1-663); conditions: protein: recombinant; tags: N-terminal GST; dsDNA, one strand shown
Procedure, shortened: as §1

[15] = target: T9, ELK4 (Homo sapiens, UniProt P28324-2 1-405); conditions: protein: recombinant; tags: N-terminal GST; dsDNA, one strand shown
T9 sequence: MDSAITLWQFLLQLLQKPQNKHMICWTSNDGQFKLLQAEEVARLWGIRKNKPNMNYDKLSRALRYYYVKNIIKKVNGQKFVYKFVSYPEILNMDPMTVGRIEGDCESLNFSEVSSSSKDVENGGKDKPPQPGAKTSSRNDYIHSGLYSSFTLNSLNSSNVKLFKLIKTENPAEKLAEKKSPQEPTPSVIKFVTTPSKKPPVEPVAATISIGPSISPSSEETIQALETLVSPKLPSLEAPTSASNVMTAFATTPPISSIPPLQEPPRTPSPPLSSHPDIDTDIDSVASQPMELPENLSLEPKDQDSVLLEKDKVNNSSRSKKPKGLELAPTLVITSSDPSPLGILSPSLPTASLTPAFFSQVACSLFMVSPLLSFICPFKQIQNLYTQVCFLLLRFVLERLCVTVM
Procedure, shortened: as §1

[16] = target: T10, ETV2 (Homo sapiens, UniProt O00321 1-342); conditions: protein: recombinant; tags: N-terminal GST; dsDNA, one strand shown
T10 sequence: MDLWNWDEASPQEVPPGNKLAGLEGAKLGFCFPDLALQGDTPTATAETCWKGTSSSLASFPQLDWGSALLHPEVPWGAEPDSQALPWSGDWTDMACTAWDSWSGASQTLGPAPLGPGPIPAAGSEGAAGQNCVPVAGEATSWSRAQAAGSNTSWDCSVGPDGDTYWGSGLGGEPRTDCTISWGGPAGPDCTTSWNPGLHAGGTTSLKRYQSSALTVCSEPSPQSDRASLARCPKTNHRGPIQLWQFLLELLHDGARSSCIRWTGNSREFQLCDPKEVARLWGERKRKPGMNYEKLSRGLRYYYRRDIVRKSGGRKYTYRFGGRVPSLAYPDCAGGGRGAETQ
Procedure, shortened: as §1

[17] = target: T11, ELF3 (Homo sapiens, UniProt P78545 1-371); conditions: protein: recombinant; tags: N-terminal GST; dsDNA, one strand shown
T11 sequence: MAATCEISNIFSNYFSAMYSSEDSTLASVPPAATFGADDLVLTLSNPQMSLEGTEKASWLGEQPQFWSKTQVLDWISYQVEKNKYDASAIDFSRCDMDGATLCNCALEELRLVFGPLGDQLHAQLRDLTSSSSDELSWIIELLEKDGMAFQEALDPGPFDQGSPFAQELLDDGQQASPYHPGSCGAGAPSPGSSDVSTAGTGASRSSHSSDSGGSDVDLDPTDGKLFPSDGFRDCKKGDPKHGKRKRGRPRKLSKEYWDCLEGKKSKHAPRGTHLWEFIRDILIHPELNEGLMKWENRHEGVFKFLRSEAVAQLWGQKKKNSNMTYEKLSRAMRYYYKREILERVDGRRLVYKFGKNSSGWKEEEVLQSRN
Procedure, shortened: as §1

[18] = target: CRX (Homo sapiens, UniProt O43186 1-299); conditions: protein: recombinant; tags: N-terminal GST; dsDNA, one strand shown
Procedure, shortened: as §1

[19] = target: ETV1 (Homo sapiens, UniProt P50549 1-477); conditions: protein: recombinant; tags: N-terminal GST; dsDNA, one strand shown
Procedure, shortened: as §1

ETV5, sequence (P41161 whole entry): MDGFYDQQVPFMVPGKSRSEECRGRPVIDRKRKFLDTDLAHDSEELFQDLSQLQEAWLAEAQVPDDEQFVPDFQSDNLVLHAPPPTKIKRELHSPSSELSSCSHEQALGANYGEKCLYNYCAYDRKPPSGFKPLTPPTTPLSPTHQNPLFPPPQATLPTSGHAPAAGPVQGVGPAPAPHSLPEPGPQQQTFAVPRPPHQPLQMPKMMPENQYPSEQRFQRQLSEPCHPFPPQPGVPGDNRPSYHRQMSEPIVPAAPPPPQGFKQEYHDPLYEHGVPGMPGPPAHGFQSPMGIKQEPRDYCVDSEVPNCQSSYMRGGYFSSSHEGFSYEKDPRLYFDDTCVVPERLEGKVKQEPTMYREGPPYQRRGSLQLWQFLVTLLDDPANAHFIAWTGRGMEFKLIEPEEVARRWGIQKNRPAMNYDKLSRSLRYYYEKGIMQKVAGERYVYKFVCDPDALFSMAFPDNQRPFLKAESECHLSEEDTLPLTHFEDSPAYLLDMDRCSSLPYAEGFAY
ELF1, sequence (P32519 whole entry): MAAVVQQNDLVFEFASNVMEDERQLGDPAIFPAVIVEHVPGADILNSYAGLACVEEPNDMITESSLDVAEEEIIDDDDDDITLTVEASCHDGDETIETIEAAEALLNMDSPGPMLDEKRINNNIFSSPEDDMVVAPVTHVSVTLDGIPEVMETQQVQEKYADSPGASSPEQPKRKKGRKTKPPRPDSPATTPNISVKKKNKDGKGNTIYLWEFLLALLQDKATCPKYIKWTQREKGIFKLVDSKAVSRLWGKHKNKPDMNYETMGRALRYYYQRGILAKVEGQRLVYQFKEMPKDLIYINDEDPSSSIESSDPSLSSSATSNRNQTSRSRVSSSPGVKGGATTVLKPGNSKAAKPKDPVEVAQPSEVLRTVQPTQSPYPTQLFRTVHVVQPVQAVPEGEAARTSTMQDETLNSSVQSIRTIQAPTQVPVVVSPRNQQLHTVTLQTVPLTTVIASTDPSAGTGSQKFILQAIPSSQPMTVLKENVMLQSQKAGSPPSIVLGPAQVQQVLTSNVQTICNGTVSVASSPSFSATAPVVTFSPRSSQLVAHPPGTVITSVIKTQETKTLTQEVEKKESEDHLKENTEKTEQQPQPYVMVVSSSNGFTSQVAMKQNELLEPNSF
CRX, sequence (O43186 whole entry): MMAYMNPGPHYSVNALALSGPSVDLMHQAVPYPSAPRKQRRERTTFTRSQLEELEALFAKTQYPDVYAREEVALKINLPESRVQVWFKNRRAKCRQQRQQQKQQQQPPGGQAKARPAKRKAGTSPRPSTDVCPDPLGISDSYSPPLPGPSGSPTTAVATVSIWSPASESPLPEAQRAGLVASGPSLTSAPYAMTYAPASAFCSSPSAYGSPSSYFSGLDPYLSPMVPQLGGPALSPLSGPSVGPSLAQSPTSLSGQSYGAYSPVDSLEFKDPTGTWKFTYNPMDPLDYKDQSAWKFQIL
ETV1, sequence (P50549 whole entry): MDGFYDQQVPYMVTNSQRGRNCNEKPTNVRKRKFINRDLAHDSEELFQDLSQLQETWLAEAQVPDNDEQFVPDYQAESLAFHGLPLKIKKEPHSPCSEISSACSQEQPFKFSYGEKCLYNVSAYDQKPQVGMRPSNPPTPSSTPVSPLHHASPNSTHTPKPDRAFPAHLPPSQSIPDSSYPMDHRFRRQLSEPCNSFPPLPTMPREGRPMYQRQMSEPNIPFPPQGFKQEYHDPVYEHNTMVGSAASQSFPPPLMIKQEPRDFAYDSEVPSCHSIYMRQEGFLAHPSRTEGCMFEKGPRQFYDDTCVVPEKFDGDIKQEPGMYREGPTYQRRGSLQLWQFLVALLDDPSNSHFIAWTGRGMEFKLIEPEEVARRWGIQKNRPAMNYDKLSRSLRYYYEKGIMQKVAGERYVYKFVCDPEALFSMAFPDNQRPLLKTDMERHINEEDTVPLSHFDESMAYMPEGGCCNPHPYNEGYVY
HSF1, sequence (Q00613 whole entry): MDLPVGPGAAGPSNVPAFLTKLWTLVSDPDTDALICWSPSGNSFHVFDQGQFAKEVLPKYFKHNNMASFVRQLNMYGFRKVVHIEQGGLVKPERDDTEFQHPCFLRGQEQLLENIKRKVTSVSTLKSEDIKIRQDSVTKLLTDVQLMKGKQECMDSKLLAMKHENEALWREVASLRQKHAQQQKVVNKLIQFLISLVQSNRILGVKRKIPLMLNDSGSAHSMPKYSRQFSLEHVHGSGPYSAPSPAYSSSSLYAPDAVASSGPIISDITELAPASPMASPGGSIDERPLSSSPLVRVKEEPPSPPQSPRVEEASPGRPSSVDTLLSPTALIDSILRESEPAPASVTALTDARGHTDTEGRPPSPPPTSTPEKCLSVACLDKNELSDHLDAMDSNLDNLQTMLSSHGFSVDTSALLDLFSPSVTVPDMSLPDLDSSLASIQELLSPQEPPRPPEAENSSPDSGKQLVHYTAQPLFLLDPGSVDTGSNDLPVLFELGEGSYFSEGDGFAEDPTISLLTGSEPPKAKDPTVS
ELF4, sequence (Q99607 whole entry): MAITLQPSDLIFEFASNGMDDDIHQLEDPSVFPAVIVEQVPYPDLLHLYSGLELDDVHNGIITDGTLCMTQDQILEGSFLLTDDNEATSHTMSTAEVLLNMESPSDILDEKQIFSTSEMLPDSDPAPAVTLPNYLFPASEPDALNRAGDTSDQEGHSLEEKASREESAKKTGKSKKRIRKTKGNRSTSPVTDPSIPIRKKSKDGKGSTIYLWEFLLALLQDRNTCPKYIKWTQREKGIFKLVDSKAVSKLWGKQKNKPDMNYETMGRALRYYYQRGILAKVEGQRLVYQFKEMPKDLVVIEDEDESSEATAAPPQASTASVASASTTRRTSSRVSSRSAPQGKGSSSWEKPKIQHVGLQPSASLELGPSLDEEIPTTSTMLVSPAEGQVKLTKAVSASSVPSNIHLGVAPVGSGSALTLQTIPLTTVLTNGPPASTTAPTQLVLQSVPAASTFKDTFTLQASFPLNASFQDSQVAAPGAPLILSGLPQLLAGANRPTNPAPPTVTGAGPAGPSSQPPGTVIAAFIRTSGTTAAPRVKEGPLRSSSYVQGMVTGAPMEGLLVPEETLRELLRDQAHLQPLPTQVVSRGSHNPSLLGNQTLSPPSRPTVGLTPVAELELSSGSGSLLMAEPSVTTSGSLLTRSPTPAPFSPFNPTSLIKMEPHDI
SPIB, sequence (Q01892 whole entry): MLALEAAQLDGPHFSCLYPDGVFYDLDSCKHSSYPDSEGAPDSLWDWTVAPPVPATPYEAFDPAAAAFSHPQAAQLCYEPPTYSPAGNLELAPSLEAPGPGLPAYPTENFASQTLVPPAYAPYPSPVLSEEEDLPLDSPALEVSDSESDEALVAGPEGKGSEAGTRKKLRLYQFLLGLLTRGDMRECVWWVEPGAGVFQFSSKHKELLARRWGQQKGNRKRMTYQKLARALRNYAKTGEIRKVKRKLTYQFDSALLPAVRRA

## ATTCTC
[1]
  binding signal: 1.35 fold enrichment (6-mer frequency, TF over GST control)
[2]
  binding signal: 1.27 fold enrichment (6-mer frequency, TF over GST control)
[3]
  binding signal: 1.32 fold enrichment (6-mer frequency, TF over GST control)
[4]
  binding signal: 1.25 fold enrichment (6-mer frequency, TF over GST control)
[5]
  binding signal: 1.24 fold enrichment (6-mer frequency, TF over GST control)
[6]
  binding signal: 1.27 fold enrichment (6-mer frequency, TF over GST control)
[7]
  binding signal: 1.27 fold enrichment (6-mer frequency, TF over GST control)
[8]
  binding signal: 1.32 fold enrichment (6-mer frequency, TF over GST control)
[9]
  binding signal: 1.42 fold enrichment (6-mer frequency, TF over GST control)
[10]
  binding signal: 1.32 fold enrichment (6-mer frequency, TF over GST control)
[11]
  binding signal: 1.31 fold enrichment (6-mer frequency, TF over GST control)
[12]
  binding signal: 2.42 fold enrichment (6-mer frequency, TF over GST control)
[13]
  binding signal: 1.15 fold enrichment (6-mer frequency, TF over GST control)
[14]
  binding signal: 1.35 fold enrichment (6-mer frequency, TF over GST control)
[15]
  binding signal: 1.25 fold enrichment (6-mer frequency, TF over GST control)
[16]
  binding signal: 1.36 fold enrichment (6-mer frequency, TF over GST control)
[17]
  binding signal: 1.2 fold enrichment (6-mer frequency, TF over GST control)
[18]
  binding signal: 1.69 fold enrichment (6-mer frequency, TF over GST control)
[19]
  binding signal: 1.23 fold enrichment (6-mer frequency, TF over GST control)
